Reference: PubChem BioAssay (NCI)
About 83,000 compounds went through this panel and 20% of them were active in at least one assay; those are over-represented in the sample as a whole.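 Assay: single dose, 48 h. Readout: percent growth (0 = no net growth; negative = cell death). Active: <10.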 A number with no mark means an inactive call. The source made the active and inactive calls.

system: HT29 colon; assay: NCI-60 one-dose screen, 48 h (100 = growth as untreated, 0 = no growth, -100 = all killed); conditions: 10 µM unless noted

SMILES | growth
Cc1ccc2c(C(C[N+](=O)[O-])c3ccco3)c(-c3ccccc3)[nH]c2c1 (stereo not drawn) | 5.24% (active)
NC(=O)c1cc(Br)ccc1NC(=O)/C=C/c1ccccc1 | 13.9%
O=C1c2cccc3cccc(c23)C(=O)N1CCCCN1CCN(CCCCOc2ccc(-c3nc4ccc(N5CCOCC5)cc4[nH]3)cc2)CC1 | 83.3%
Cc1cc(C)nc(SC2=C(Nc3cccc(Cl)c3)C(=O)N(Cc3ccccc3)C2=O)n1 | 53.6% [30 µM]
CN(C)C(=S)N=Nc1c(O)[nH]c2ccccc12 | 28.7%
O=C1/C(=C/c2ccc3c(c2)OCO3)SC(=S)N1CCc1ccc(O)cc1 | 113%
N#Cc1cnn(-c2nc3c(Cl)cccc3s2)c1N | 84.8%
Nc1ccn(-c2ccc(Br)cc2)c(=O)n1 | 125%
Cc1ccc(C2=NN3C(C2)c2cc(Br)ccc2OC32CCN(Cc3ccccc3)CC2)o1 (stereo not drawn) | 107%
COc1ccc(C(=O)COc2ccc(/C=C3\COc4ccc(OC)cc4C3=O)cc2)cc1 | 93%
CCN(CC)c1ccc(-c2cc(-c3cc(OC)c(OC)c(OC)c3)nc(N3CCOCC3)c2C#N)cc1 | 2.21% (active)
Cn1cc(-c2nonc2-c2cn(C)c3ccc(F)cc23)c2ccccc21 | 6.32% (active)
COc1ccc(C(=O)COc2cccc(/C=C3\CSc4ccccc4C3=O)c2)cc1 | -88.2% (active)
CCn1c(Cc2ccccc2Nc2c(Cl)cccc2Cl)nnc1SCC(=O)NN1C(=O)/C(=C/c2cc(OC)c(O)c(OC)c2)SC1=S | 25.5%
O=C1c2ccccc2C(=O)c2c(N=Nc3[nH]c(=S)[nH]c3O)cccc21 | 9.93% (active)
C#CCOc1ccc2ncnc(N3CCC(NC(=O)CCl)CC3)c2c1 | 64.9% [8.25 µM]
Cc1cc2c3ccccc3ccc2[n+]2ccccc12 | 69%
Cc1ccc(/C=C2\SC(=S)N(CC(=O)NCCCN3CCOCC3)C2=O)cc1 | 109%
CC(=O)O[C@H]1[C@@H]2OC(=O)C(CSc3ccccc3)[C@@H]2C[C@H]2O[C@]2(C)CC/C=C(\C)CCC[C@@H]1C (stereo partly drawn) | 19.5%

SMILES | growth
Cc1cc2nc(NC(=O)CN3CCN(CCN4C(=O)c5cccc6cccc(c56)C4=O)CC3)sc2cc1C | 51.8%
CC(=O)Oc1ccc(Cl)cc1CN(C(C)=O)C1CCCCC1 | 107%
O=C(NCCN1CCOCC1)Nc1ccc(-c2cc3c(Nc4ccc(Oc5cccc(C(F)(F)F)c5)c(Cl)c4)ncnc3s2)cc1 | -69.2% (active)
Cn1ccnc1C(=O)/C=C/c1ccccc1 | 1.12% (active)
Brc1ccc(-c2csc(Nc3ccccn3)n2)cc1 | 97.8%
COc1ccc2c(c1)O/C(=C\c1cccc(OCC(=O)Nc3nc4c(s3)CCCC4)c1)C2=O | 84.7%
C=CCSSC1N=CNc2nc[nH]c21 (stereo not drawn) | 50.1%
COc1ccc(S(=O)(=O)N2CCCCCC2)cc1NC(=O)c1[nH]c(C)c2c1CCCCC2=O | 16.8%
Cc1ccc(C(SCC(N)C(=O)O)(c2ccccc2)c2ccc(C)cc2)cc1 (stereo not drawn) | 1.66% (active)
O=C(O)c1ccc(NC(=O)c2ccc(-c3cccc([N+](=O)[O-])c3)o2)cc1 | 104%
CC1=CC(C)(C)Nc2ccc(Cc3ccc4c(c3)C(C)=CC(C)(C)N4)cc21 | 103%
COc1ccc(C2CC(c3ccc4ccccc4c3)=NN2/C=C2\SC(=S)N(NC(=O)Cc3ccccc3Nc3c(Cl)cccc3Cl)C2=O)cc1 (stereo not drawn) | 32.3%
Cn1c(NCCc2ccc(O)c(O)c2)nc2c1c(=O)n(Cc1ccc(Br)cc1)c(=O)n2C | 96.8%
Cc1ccc2c(c1)C(=O)/C(=C/c1cccc(OCC(=O)c3ccc(Cl)cc3)c1)CS2 | 87.9%
COC(=O)c1ccc(NC(=O)c2ccc(-c3cccc([N+](=O)[O-])c3)o2)cc1 | 103%
COc1cc(C(=O)/C=C/c2cccnc2Nc2ccc(Cl)cc2)cc(OC)c1OC | -55.1% (active)
Cc1cc(C)nc(SC2=C(Nc3cc(Cl)ccc3O)C(=O)N(Cc3ccccc3)C2=O)n1 | 108% [30 µM]
CC(C)CSc1nc(N)nc2c1ncn2C1OC(CO)C(O)C1O (stereo not drawn) | 103%
O=C1NC(=Nc2ccc(O)cc2)S/C1=C\c1cccc(Cl)c1 | 109%
